Assay outcomes deposited in PubChem by National Center for Advancing Translational Sciences (NCATS).
KB-V1 MDR tox: kills drug-selected multidrug resistant KB-V1 cells. Potency, µM (titrated, usually from 46.1 µM), actives largely listed as cytotoxic. KB-V1 MDR cells viability, CellTiter-Glo, 72 h. 400,000 compounds, 3.4% hits; note: nearly all actives have a fitted effect of over 60% in size
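Cytotoxicity via CellTiter-Glo luminescence after 72 h compound exposure at 37 degrees C. Cells: drug-selected KB-V1 line, DMEM phenol-red free plus 10% FBS. Compounds tested at multiple concentrations; normalized data fitted to concentration-effect curves.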
HT1080NT lethal: kills 2HG-producing HT-1080-NT fibrosarcoma cells; HT-1080-NT fibrosarcoma viability, CellTiter-Glo ATP luminescence, 48 h; 360,000 compounds, 1.6% hits; Potency, µM (top dose mostly 46.1 µM), for inactives: at the top dose activity, negative = less viability, usual class: cytotoxic;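 note: NT is the 2HG producing partner of a matched IDH1 knockdown line; 0% = DMSO-treated cells and -100% = media-only wells without cells; nearly all actives have a fitted effect of over 55% in size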
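Viability of the 2HG-overproducing fibrosarcoma line after 48 hours of compound exposure at 37 degrees C was determined by luminescence with CellTiter-Glo, and concentration-effect curves were then fitted and categorized.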
HT1080 IDH1KD tx: HT-1080 IDH1 knockdown cell toxicity (counter line); HT-1080 IDH1 knockdown viability, ATP luminescence, 48 h; Potency, µM (titrated, usually from 46.1 µM), for the others: top-dose activity, negative = toxicity, most hits filed as cytotoxic; 360,000 compounds, 2% hits; AID 686971;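 note: 0% = DMSO wells and -100% = cell-free medium wells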
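Viability of IDH1-knockdown HT-1080 fibrosarcoma cells was assessed by CellTiter-Glo after 48 h at 37 °C with titrated compound; concentration-effect curves were classified by fit quality and response size.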
DT40 TDP1 CPT: DT40-hTDP1 cell growth loss with CPT | chicken DT40 Tdp1-/-;hTDP1 cells + 20 nM CPT, ATP luminescence, 48 h | Potency, µM (top dose mostly 46.2 µM), for inactives: at the highest dose activity change, negative = growth inhibition, hits mostly inhibitors | 420,000 compounds, 12% hits; note: nearly all actives have a fitted effect of over 55% in size
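Cell growth measured by CellTiter-Glo luminescence after a minimum 48 h, 37 C compound exposure with 20 nM CPT in Tdp1-knockout DT40 cells stably expressing hTDP1, seeded 400/well; qHTS titration format.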
DT40 TDP1 no CPT: qHTS for Inhibitors of human tyrosyl-DNA phosphodiesterase 1 (TDP1): qHTS in cells in absence of CPT; Potency, µM (top dose mostly 46.2 µM), without a hit: at the highest dose activity change, negative = growth inhibition, actives largely listed as inhibitors; AID 686978, 2013; 420,000 compounds, 15% hits; DT40 Tdp1-/- hTDP1 cells, no CPT, ATP luminescence, 48 h; note: nearly all actives have a fitted effect of over 55% in size
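Seeded 400 DT40-hTDP1 cells/well (vehicle DMSO, no 20 nM CPT); pinned compounds; ≥48 hr at 37 °C; CellTiter-Glo luminescence as viability measure.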
KB-3-1 cytotox: kills parental KB-3-1 adenocarcinoma cells | Potency, µM (titrated, usually from 46.1 µM), hits mostly cytotoxic | 400,000 compounds, 1.4% hits | KB-3-1 viability, CellTiter-Glo ATP luminescence, 72 h; note: nearly all actives have a fitted effect of over 60% in size
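Cytotoxicity in the drug-sensitive parental line KB-3-1 was scored as loss of CellTiter-Glo luminescence following 72 h incubation with compound. Values come from curve fitting of normalized concentration-response data.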
* marks the source's active call; other numbers are inactive results; i = inactive; ? = inconclusive; · = no result shown; ! = repeats disagree; [ ] = dose if it differs, or a comment. Most compounds without a hit are left out; they make up all but 19% or so of the library. Calls come from the whole dose curve; as a rule, active = well fitted curve in the direction sought with a large enough effect; inconclusive = small, poorly fitted or top-dose-only effect, or another doubt; inactive = no such curve, though single readings can be large; an effect the other way counts as inactive or inconclusive. Unless noted, % is set by controls: 0 for no effect and ±100 for the full control effect; potency is the fitted concentration of half-maximal effect.

SMILES	KB-V1 MDR tox	HT1080NT lethal	HT1080 IDH1KD tx	DT40 TDP1 CPT	DT40 TDP1 no CPT	KB-3-1 cytotox
Cc1ccccc1Nc1c(-c2ccccn2)nc2c(C)cccn12	?	-19%	-6%	?	?	i
COCCN=C1N[C@@H](c2ccc(Br)cc2)C(C(=O)OC)=C(C)N1Cc1ccccc1	i	23µM*	-29%	?	?	i
CC1(Cc2ccccc2C#N)C(=O)Nc2cc(-c3ccccc3Cl)ccc21 (stereo unspecified)	i	?	?	23µM*	?	?
COc1cc(C2C(C#N)=C(C)NC3=C2C(=O)c2ccccc23)cc(OC)c1OC (stereo unspecified)	?	0.89µM*	0.79µM*	1µM*	0.58µM*	2.1µM*
Cc1ccc(CN2c3ccccc3-c3nc(SCC(=O)Nc4c(C)cc(C)cc4C)ncc3S2(=O)=O)cc1	i	·	·	?	?	i
COc1ccc(OC)c(NC(=O)c2cccc3c2C(=O)N(C2CCCCC2)C3)c1	i	3%	-3%	?	16µM*!	i
Clc1ccc(/C=N/Nc2nnc(-c3ncc[nH]3)c3ccccc23)cc1	7.3µM*	?	?	?	21µM*	i
CCOC(=O)C1=CCN(S(=O)(=O)c2cccc(Cl)c2)C1c1ccc(F)cc1 (stereo unspecified)	?	-25%	?	?	?	i
Cc1cccc(-n2ncc(C(=O)N3CCN(Cc4ccccc4)CC3)c2C2CCN(C(=O)OC(C)(C)C)CC2)c1	i	·	·	16µM*	16µM*	i
COc1ccc(/C=C(\C#N)C(=O)Nc2cc(C)c(Cl)cc2OC)cc1O	i	2%	4%	?	-26%	21µM*
CCCCNc1nc2ccccc2[nH]1	i	2%	0%	?	?	i
CC(=O)Nc1ccc(N=Cc2ccc(OCc3ccccc3)cc2)cc1	i	2%	13%	-5%	-21%	i
CCC1=Nc2cc(C(=O)NCc3ccco3)ccc2Sc2ccc(Cl)cc21	1.5µM*	5.2µM*	?	1.3µM*	1µM*	1.5µM*
COCCNC(=O)C1CCCN(Cc2ccccc2-c2ccccc2)CC1 (stereo unspecified)	i	?	21%	5%	-14%	i
CCN(Cc1ccccc1)S(=O)(=O)c1cc(C(=O)NC(C)C2CC3CCC2C3)ccc1OC (stereo unspecified)	i	-6%	-8%	16µM*	15µM*	i
O=C1OC(CO)CN1Cc1ccccc1 (stereo unspecified)	?	7%	2%	5%	-16%	i
COCCCn1c(=O)/c(=C\c2ccccc2OC(F)F)s/c1=C(/C#N)C(=O)NC(C)C	i	5%	2%	-21%	-9%	i
COc1ccc2[nH]c(=O)c(CNc3ccccc3OC)cc2c1	?	-20%	-10%	6.5µM*	13µM*	i
CCCCN(CC)CCNC(=O)Cn1cnc2sc(C)c(S(=O)(=O)N3CCN(c4ccccc4OC)CC3)c2c1=O	?	·	·	?	?	i
CC1CCC(N(C)C(=O)CN2C(=O)NC(c3ccccc3)(c3ccccc3)C2=O)CC1 (stereo unspecified)	i	-17%	-6%	23µM*	?	i
CCC1CN(C(=O)N2CCC(C(=O)NCCc3ccc(C)cc3)CC2)c2ccccc2O1 (stereo unspecified)	·	·	·	?	21µM*	·
C=C[C@@H]1c2cc(C)ccc2N(S(=O)(=O)c2ccc(C)cc2)[C@H](c2ccc(OC(C)=O)cc2)C1(C#N)C#N	7.3µM*	7.3µM*	6.5µM*	4.6µM*	5.8µM*	6.5µM*!
CCOC(=O)c1ccc(NC(=O)CSc2nc3ncccc3[nH]2)cc1	?	-6%	-14%	?	21µM*	i
CCOc1ccc(-c2cc3nc(C4CCN(C(=O)OC(C)(C)C)CC4)c(C(=O)Nc4ccc(C)cc4C)cn3n2)cc1	i	·	·	18µM*	21µM*	i
CCOC(=O)c1cc(CC)sc1NC(=O)COc1ccccc1C	i	·	·	8%	2%	i
SMILES	KB-V1 MDR tox	HT1080NT lethal	HT1080 IDH1KD tx	DT40 TDP1 CPT	DT40 TDP1 no CPT	KB-3-1 cytotox
O=C(NCCCN1CCN(c2ccc(F)cc2)CC1)Nc1ccccc1Cl	i	·	·	21µM*	?	i
CCCn1cnc2c1c(=O)n(CCCCC(C)=O)c(=O)n2C	i	·	·	-18%	-7%	i
Cn1c(=O)cc2c3c(c(N4CCCCC4)ccc31)C(=O)c1ccccc1-2	i	-12%	0%	?	10µM*	i
CCc1cccc(Nc2ncnc3onc(-c4ccc(F)cc4)c23)c1	i	·	·	23µM*	16µM*	i
O=C(CCN1C(=O)S/C(=C\c2ccccc2)C1=O)N1CCOCC1	i	4%	2%	?	-30%	i
CC(=O)c1sc2nc(C)c3c(c2c1N)CCCC3	?	-1%	-13%	0%	?	?
N#CC(=C=[N-])C1=C(C#N)C(c2ccccc2F)C([n+]2ccccc2)C(O)(C2CC2)N1 (stereo unspecified)	i	-1%	8%	-5%	1%	?
Cn1c(SCCOc2ccccc2)nnc1-c1ccc(NC(=O)CCc2ccccc2)cc1	i	·	·	2%	-11%	i
CCOC(=O)c1c(C)c(C(=O)NCc2ccc(OC)cc2)c(C)n1CC	i	·	·	8%	?	i
NC(=O)C1CCN(c2nnc(-c3ccc(Br)cc3)s2)CC1	i	·	·	·	·	i
CCOC(=O)c1ccc(NCc2nc3ccccc3[nH]2)cc1	i	-16%	-21%	16µM*	16µM*	i
CCOC(=O)CN(C(=O)COc1ccc2c(C)cc(=O)oc2c1)c1ccc(OCC)cc1	i	15%	7%	-4%	-13%	i
COc1ccc([C@H]2/C=C\CN(C(=O)[C@H](Cc3ccccc3)NC(=O)OCC3c4ccccc4-c4ccccc43)CC(=O)N2Cc2ccc(F)cc2)cc1	i	-11%	-2%	21µM*	?	i
CCOC(=O)N1CCC(N2Cc3cccc(C(=O)NCc4ccc(C)cc4)c3C2=O)CC1	i	-3%	-1%	?	?	i
Cc1ccc(C)c(S(=O)(=O)N2CCN(C(C)C(=O)Nc3ccccc3-c3ccccc3)CC2)c1 (stereo unspecified)	?	-6%	-4%	?	16µM*	?
Cc1cc(C)c2oc(-c3cccc(NC(=O)c4ccco4)c3)nc2c1	i	·	·	?	-89%	i
COc1ccc(CCNC(=O)CN(c2ccc(C)cc2)S(=O)(=O)c2ccc(OC)cc2)cc1	i	·	·	?	23µM*	i
O=C(N/N=C/C=N/NC(=O)c1ccco1)c1ccco1	i	16%	8%	-19%	0%	i
